Source: PubChem (National Center for Advancing Translational Sciences (NCATS))
Giardia kill: Giardia lamblia killing; 340,000 compounds, 0.15% hits; activity change, % at 7.66 µM, hits read low; Giardia lamblia trophozoite viability; in the data active = activity change below about -80%; inconclusive = between about -30% and that limit;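 note: parasites exposed to compound for two days anaerobically before the ATP read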
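Each well holds 100 Giardia trophozoites and compound. After two days (48 hrs) at 37 deg C in anaerobic conditions, ATP is quantified by luminescence.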
Nrf2 block: inhibitors of Nrf2 signaling. A549 ARE-Fluc reporter, luciferase luminescence, 18-24 h. Potency, µM (top dose mostly 46 µM), without a hit: at the highest dose activity change, negative = inhibition, hits mostly inhibitors. 360,000 compounds, 2.1% hits. AID 504444; note: potency is the fitted concentration of half-maximal effect; nearly all actives have a fitted effect of over 60% in size
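Reporter: ARE-Fluc in A549. Exposure: 18-24 h, 37 °C, 5% CO2, 5% FBS OPTI-MEM. Readouts: fluorescent cytotoxicity (CellTiter-Fluor), then luminescent Nrf2 signal after BugLite.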
KB-3-1 tox: kills parental KB-3-1 adenocarcinoma cells; KB-3-1 viability, CellTiter-Glo ATP luminescence, 72 h; Potency, µM (series often up to 46.1 µM), usual class: cytotoxic; 400,000 compounds, 1.4% hits; AID 1347075; note: potency is the fitted concentration of half-maximal effect; nearly all actives have a fitted effect of over 60% in size
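Parental KB-3-1 adenocarcinoma cells in phenol-red-free DMEM with 10% FBS were pin-treated with compounds at several concentrations, incubated 72 h at 37 °C, and viability read by CellTiter-Glo luminescence; concentration-effect curves were fitted after normalization.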
PI4K2A block: inhibitors of human PI4K2A; purified PI4K2A, ADP-Glo luminescence, 1 h; active compounds read low; activity change, negative = inhibition, % at 76.9 µM; Q9BTU6; 420,000 compounds, 0.13% hits; in the data active = activity change below about -50%; inconclusive = mostly about -30% to -49%;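 note: -100% = wells without enzyme as full effect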
Target sequence (Q9BTU6 whole entry, looked up): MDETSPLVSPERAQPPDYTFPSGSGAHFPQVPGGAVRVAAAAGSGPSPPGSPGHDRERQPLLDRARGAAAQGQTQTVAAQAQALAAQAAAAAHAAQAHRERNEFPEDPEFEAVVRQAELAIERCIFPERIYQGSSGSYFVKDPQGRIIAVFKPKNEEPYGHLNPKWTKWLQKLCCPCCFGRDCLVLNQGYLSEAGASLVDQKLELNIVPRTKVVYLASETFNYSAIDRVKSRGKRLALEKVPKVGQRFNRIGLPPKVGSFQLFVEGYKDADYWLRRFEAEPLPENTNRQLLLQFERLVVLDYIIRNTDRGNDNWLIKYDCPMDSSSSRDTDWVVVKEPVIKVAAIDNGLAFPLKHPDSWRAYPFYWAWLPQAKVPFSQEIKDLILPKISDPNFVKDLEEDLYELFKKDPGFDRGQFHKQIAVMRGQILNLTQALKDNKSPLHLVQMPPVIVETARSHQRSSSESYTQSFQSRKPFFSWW
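PI4K2A activity was measured by ADP-Glo luminescence: enzyme (4 ug/mL stock) and phosphatidylinositol (1.2 mM stock) in Tris pH 7.5/MgCl2/EGTA/Triton X-100 buffer were reacted with ATP (300 microM stock) for one hour at ambient temperature.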
A549 tox: counter-screen for Nrf2 inhibitors: cytotoxicity in A549 cells | A549 ARE-Fluc cells, CellTiter-Fluor viability, 18-24 h | Potency, µM (highest dose often 46 µM), for inactives: at the highest dose activity change, negative = cytotoxicity, actives largely listed as inhibitors | 390,000 compounds, 0.16% hits | AID 504648; note: potency is the fitted concentration of half-maximal effect
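A549 ARE_Fluc cells in 5% FBS OPTI-MEM were exposed to compounds in concentration-response for 18-24 h at 37 deg C. Viability was read by CellTiter-Fluor fluorescence (Ex 405/Em 525) after 30 min, before the luciferase read.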
KB-V1 cytotox: KB-V1 MDR subline cytotoxicity. KB-V1 MDR cells viability, CellTiter-Glo, 72 h. 400,000 compounds, 3.4% hits. Potency, µM (highest dose often 46.1 µM), actives largely listed as cytotoxic. AID 1347076; note: potency is the fitted concentration of half-maximal effect; nearly all actives have a fitted effect of over 60% in size
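Cytotoxicity toward P-gp-expressing KB-V1 cells was determined as loss of CellTiter-Glo luminescence after 72 h at 37 degrees C. Compounds were tested in quantitative HTS format across a concentration range, with curves fitted to normalized data.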
* = called active by the depositor; [ ] = dose if it differs, or a comment. Hits are enriched below; roughly 5.7% of the tested compounds scored in any of these assays. Unless noted, calls come from the whole dose curve; as a rule, active = well fitted curve in the direction sought with a large enough effect; inconclusive = small, poorly fitted or top-dose-only effect, or another doubt; inactive = no such curve, though single readings can be large; an effect the other way counts as inactive or inconclusive. Unless noted, % is set by controls: 0 for no effect and ±100 for the full control effect.

`CC[C@H](C)[C@@H]1OC(=O)[C@@H](C)[C@@H](CC)NC(=O)[C@H](C)N(C)C(=O)C(C)(C)C(=O)C(C)NC(=O)[C@H](Cc2ccccc2)N(C)C(=O)[C@H](C(C)C)N(C)C(=O)CNC(=O)[C@H](CC(C)C)N(C)C(=O)CNC1=O` (stereo not given in full) gave KB-3-1 tox 1.16µM*, PI4K2A block -3.0 and KB-V1 cytotox inactive.
`C=CCC[C@H](Cc1ccc(F)cc1)C(=O)OC[C@@H](Cc1c[nH]c2ccccc12)NC(=O)[C@@H](CC=C)CC(=O)N(CCO)Cc1ccccc1` gave Giardia kill -6.1, Nrf2 block 9.2µM*, KB-3-1 tox inconclusive, PI4K2A block -2.3, A549 tox 11.6µM* and KB-V1 cytotox inconclusive.
`O=C(CN1C(=O)COc2ccc(S(=O)(=O)N3CCCCCC3)cc21)Nc1cccc(Cl)c1` gave Nrf2 block inconclusive, PI4K2A block -3.0 and A549 tox 18.4µM*.
Screening c1ccc(-c2nnc(-c3ccccn3)nn2)nc1 returned Giardia kill -3.2, Nrf2 block inconclusive, KB-3-1 tox inactive, PI4K2A block -6.2, A549 tox 2.5% and KB-V1 cytotox inactive.
COC(=O)c1ccccc1NC(=O)CSc1nc2cccnc2n1C was read as Giardia kill -4.9, Nrf2 block -10.0%, KB-3-1 tox inactive, PI4K2A block -1.8, A549 tox 10.2% and KB-V1 cytotox inactive.
`COc1cc2c(cc1OC)CN(C(=O)c1cc3ccccc3oc1=O)CC2` gave Giardia kill 5.2, Nrf2 block -6.6%, KB-3-1 tox inconclusive, PI4K2A block 5.9, A549 tox -13.7% and KB-V1 cytotox 4.61µM*.
`Cc1ccc(SCC(c2ccccc2)N2CCN(C)CCC2=O)cc1` (stereo not given) gave Giardia kill 2.6, Nrf2 block inconclusive and A549 tox -2.8%.
For O=C(C[n+]1ccc(Cl)c2ccc(Cl)cc21)c1ccc(F)cc1 the results were KB-3-1 tox inconclusive and KB-V1 cytotox inactive.
Screening O=C(NCC1(c2ccccc2)CCCC1)C(=O)NCC1(c2ccccc2)CCCC1 returned Giardia kill -11.6, Nrf2 block 0.9%, KB-3-1 tox inactive, PI4K2A block 3.3, A549 tox 8.3% and KB-V1 cytotox inactive.
For O=C(Nc1ccc(F)cc1)NC1(C(=O)NCc2ccc3c(c2)OCO3)CCCCC1 the results were Giardia kill 29.5, Nrf2 block inconclusive, KB-3-1 tox inactive, PI4K2A block -1.0, A549 tox -20.0% and KB-V1 cytotox 16.4µM*.
For Cc1cc(C)c(C(=O)NC2CCCc3c2cnn3-c2cccc(C)c2C)o1 (stereo not given) the results were Giardia kill -20.3, Nrf2 block inconclusive, KB-3-1 tox inactive, PI4K2A block -2.4, A549 tox -12.7% and KB-V1 cytotox inactive.
For COc1ccc2c(c1)[C@@]1(NCCc3c1[nH]c1ccc(OC)cc31)C(=O)N2 the results were PI4K2A block -2.5.
Cc1ccc2nsnc2c1S(=O)(=O)N1CCN(CCc2ccccc2)CC1 was read as Giardia kill -0.6, Nrf2 block inconclusive, KB-3-1 tox inconclusive, PI4K2A block 0.7, A549 tox 0.2% and KB-V1 cytotox 11.6µM*.
For COc1ccccc1NC(=O)Cn1c(C)cc(=O)c2cccc(OC)c21 the results were Giardia kill 3.0, Nrf2 block 11.6µM*, KB-3-1 tox inactive, PI4K2A block 1.4, A549 tox -14.9% and KB-V1 cytotox inconclusive.
CN(C(=O)CNC(=O)c1ccccc1OCC(=O)Nc1ccc(I)cc1)c1ccccc1 was read as PI4K2A block -1.3.
Screening CN(C)CCC=C1c2ccccc2CCc2ccccc21 returned Giardia kill 4.5, Nrf2 block 3.1%, KB-3-1 tox inactive, PI4K2A block -4.1, A549 tox -1.3% and KB-V1 cytotox 20.6µM*.
COc1ccc(NC(=O)CN2CCN(C3c4ccccc4-c4ccccc43)CC2)c(OC)c1 was read as Giardia kill -0.1, KB-3-1 tox inconclusive, PI4K2A block 8.5, A549 tox -1.0% and KB-V1 cytotox inactive.
For Cc1ccc(OCC(=O)N(c2ccccn2)C2CCCCC2)c(C)c1 the results were Giardia kill 8.2, Nrf2 block 19.5%, KB-3-1 tox inactive, PI4K2A block 2.5, A549 tox -2.3% and KB-V1 cytotox 18.4µM*.
`O=C(CCCn1ccc2cc(S(=O)(=O)N3CCCC3)ccc21)NCc1ccc(Cl)cc1` gave Nrf2 block inconclusive, PI4K2A block -4.1 and A549 tox -28.5%.
Screening Fc1cccc(Cl)c1Cn1nnc2c(NCc3ccncc3)ncnc21 returned Giardia kill -21.1, Nrf2 block 23.1µM*, KB-3-1 tox inconclusive, PI4K2A block -27.4, A549 tox -0.8% and KB-V1 cytotox inactive.
CCn1c2ccccc2c2cc(C=NNC(=O)CSc3nc4ccccc4c(=O)n3-c3ccccc3)ccc21 was read as PI4K2A block -0.9.
`Cc1ccc(-c2cc(-c3ccccc3Cl)c(C#N)c(N)n2)o1` gave Giardia kill -7.1, Nrf2 block -15.0%, KB-3-1 tox inactive, PI4K2A block 0.4, A549 tox inconclusive and KB-V1 cytotox inactive.
Screening Cc1oc2c(cc(NS(=O)(=O)c3ccc(Cl)cc3)c3ccccc32)c1C(=O)O returned Giardia kill 5.2, Nrf2 block 0.3%, KB-3-1 tox inactive, PI4K2A block -3.0, A549 tox 0.1% and KB-V1 cytotox inactive.
CCOC(=O)C1=C(N)Oc2ccc3ccccc3c2C1c1cccnc1 (stereo not given) was read as Giardia kill -17.8, Nrf2 block inconclusive, KB-3-1 tox inconclusive, PI4K2A block 9.9, A549 tox -9.0% and KB-V1 cytotox 11.2µM*.
Screening COC(=O)C1CN(Cc2ccc(C)cc2)CCS(=O)(=O)N1Cc1cn(Cc2ccc(Cl)cc2)nn1 (stereo not given) returned PI4K2A block 0.6.
For Cc1c(CN(C)C)c2c(n1Cc1ccccc1)C(=O)c1ccc(Br)cc1-2 the results were Giardia kill -5.1, Nrf2 block 2.2%, KB-3-1 tox inconclusive, PI4K2A block -2.1, A549 tox inconclusive and KB-V1 cytotox 23.1µM*.
`CN(Cc1ccccc1)S(=O)(=O)c1ccc2[nH]c3c(c2c1)CCCCC3` gave Nrf2 block 16.4µM*, KB-3-1 tox inactive, PI4K2A block 0.6, A549 tox 2.2% and KB-V1 cytotox inactive.
Screening N#CCC[C@@H]1CC[C@]2(CCCN(C(=O)c3ccco3)C2)O1 returned PI4K2A block -0.9.
Screening CCOc1ccc(C(C)NC(=O)c2ccccc2F)cc1 (stereo not given) returned Giardia kill -5.9, Nrf2 block -0.4%, KB-3-1 tox inactive, PI4K2A block 12.8, A549 tox 1.7% and KB-V1 cytotox 16.4µM*.
CCCCc1nc(NCCNC(=O)c2ccco2)c(C#N)c2c1CSC(C)(C)C2 was read as Giardia kill 3.1, Nrf2 block 7.1%, KB-3-1 tox inactive, PI4K2A block -3.5, A549 tox 2.7% and KB-V1 cytotox 2.31µM*.
